Data from PubChem BioAssay AID651791 (National Center for Advancing Translational Sciences (NCATS), 2012).
Records with an inconclusive call do not appear. Active and inactive are the calls of the source. Calls come from the whole dose curve; as a rule, active = well fitted inhibition curve with a large enough effect; inconclusive = small, poorly fitted or top-dose-only effect; inactive = no such curve, though single readings can be large or run the other way.

assay: InCell qHTS Assay for Inhibitors of the mTORC1 Signaling Pathway in MEF (Tsc2-/-, p53-/-) Cells: Hit Validation; conditions: phospho-rpS6 immunofluorescence, 24 h; activity change, negative = inhibition: at 38.3 µM (top of the series);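 note: phospho-S6 Ser235/236 signal normalized to propidium iodide cell count per well; nearly all actives have a fitted effect of over 75% in size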
Potency is the fitted concentration of half-maximal effect.

Structure (SMILES) | activity change, negative = inhibition | Potency
Cc1nn(CCCC(=O)NCc2cccc(Cl)c2)c(=O)c2c1sc1ccccc12 | -100% | 
COc1cc(C(=O)N(CCCN(C)C)c2nc3c(OC)cccc3s2)cc(OC)c1OC | -100% | 
CCOC(=O)c1c(NC(=O)c2ccc(S(=O)(=O)N3CCC(C)CC3)cc2)sc2c1CCN(C)C2 | 1.72% | 
Cc1ccc(NC(=O)c2nc(S(=O)(=O)Cc3cccc(C)c3)ncc2Cl)cc1 |  | 14.7 µM (active)
Cc1cccc(NC(=O)c2c(NC(=O)C(F)(F)F)sc3c2CCCCC3)c1 | -100% | 
CCN1CCN(C(=O)Cn2ncc3c4ccccc4n(Cc4c(C)cc(C)cc4C)c3c2=O)CC1 | -100% | 
Cc1c(C(=O)OC2CCC(C)CC2)[nH]c2c1C(=O)CC(c1ccc(F)cc1)C2 (stereo not drawn) | -1.27% | 
Cc1oc2c(cc(NS(=O)(=O)c3ccc(C(C)C)cc3)c3ccccc32)c1C(=O)OCc1ccccc1 | -1.72% | 
CCN(CC)c1ccc(NC(=O)CN(C)S(=O)(=O)c2cccc3nsnc23)c(C)c1 | -100% | 
COc1cccc(-n2c(-c3ccc(C)cc3)cc3c2CC(C)(C)CC3=O)c1 | -6.41% | 
COc1ccc(Nc2nc(N)c3cc(OC)c(OC)cc3n2)cc1 | -100% | 
COc1ccc(N2CCN(C(=O)C3CCCN(S(=O)(=O)c4ccc5c(c4)CCCN5C(C)=O)C3)CC2)cc1 (stereo not drawn) | -100% | 
O=C(Cn1c(=O)n(Cc2ccc3c(c2)OCO3)c(=O)c2ccc(C(=O)NC3CCCCC3)cc21)Nc1ccccc1F |  | 5.21 µM (active)
Cc1ccccc1C(=O)N1CCN(CCc2ccccn2)CC1 | -100% | 
Cc1c(C(=O)OC2CCCCC2)[nH]c2c1C(=O)CC(c1ccccc1Cl)C2 (stereo not drawn) | -100% | 
COc1cccc(C2CC(=O)Nc3cc4c(cc32)OCCO4)c1OC (stereo not drawn) | -100% | 
CCS(=O)(=O)c1ncc(Cl)c(C(=O)N(Cc2ccccc2)c2ccc(OC)cc2)n1 |  | 2.93 µM (active)
CC(C)c1ccc(NS(=O)(=O)c2ccc3nc(-c4ccccc4)[nH]c3c2)cc1 | -100% | 
CCOc1ccc(CC(=O)NC2CC(=O)N(c3ccc4c(c3)OCCO4)C2)cc1 (stereo not drawn) | -100% | 

Structure (SMILES) | activity change, negative = inhibition | Potency
CC1CCCCN1c1nnc(NC(=O)Nc2ccccc2F)s1 (stereo not drawn) | -100% | 
Cc1ccc(CNS(=O)(=O)c2cc(C(=O)Nc3cccc(C(F)(F)F)c3)ccc2F)cc1 | -100% | 
CCOc1ccccc1NS(=O)(=O)c1ccc(-c2cnc(C3CC3)o2)cc1 | -100% | 
Cc1ccc(NC(=O)c2c(NC(=O)C(F)(F)F)sc3c2CCCCC3)cc1 | -100% | 
CCC(=O)C1=C(c2ccc(F)cc2)N(C(=O)CC)n2cnnc2S1 | -21.8% | 
COc1ccc(CCNC(=O)CCCn2nc(C)c3sc4ccccc4c3c2=O)cc1OC | -100% | 
O=C(CSc1cn(CC(=O)N2CCCC2)c2ccccc12)Nc1ccc(Cl)cc1 | -100% | 
CCOC(=O)Cc1ccc(NC(=O)n2ncc3cc(Cl)ccc32)cc1 | -100% | 
COc1ccc(-c2ccc(CCC(=O)O)n2-c2ccccc2O)cc1 | -7.96% | 
CC1CCN(S(=O)(=O)c2ccc(C(=O)Nc3sc4c(c3C(N)=O)CC(C)(C)NC4(C)C)cc2)CC1 |  | 14.7 µM (active)
CC(C)c1nnc(NC(=O)c2nc(S(=O)(=O)Cc3ccccc3)ncc2Cl)s1 |  | 3.29 µM (active)
O=C(NCc1ccccc1Cl)C(=O)NCC(c1cccs1)S(=O)(=O)c1cccs1 (stereo not drawn) | -100% | 
CC(C)CS(=O)(=O)c1oc(-c2ccc(F)cc2)nc1S(=O)(=O)c1ccccc1 |  | 3.29 µM (active)
CCOC(=O)C1CCN(C(=O)CSc2c3c(nc4ccc(Cl)cc24)CCCC3)CC1 | -100% | 
COc1ccc(C2CC(=O)c3c([nH]c(C(=O)OC4CCCCCC4)c3C)C2)cc1OC (stereo not drawn) | -100% | 
CCCN1C(=O)C(O)(CC(=O)c2ccc(C(C)C)cc2)c2ccccc21 (stereo not drawn) | -100% | 
COc1ccccc1C(=O)Nc1ccc2nc(N3CCC(C)CC3)cc(C)c2c1 | -100% | 
CCS(=O)(=O)c1oc(-c2ccc(F)cc2)nc1S(=O)(=O)c1ccccc1 |  | 0.736 µM (active)
CCCS(=O)(=O)c1ncc(Cl)c(C(=O)Nc2c(C(=O)Nc3ccccc3)oc3ccccc23)n1 |  | 2.33 µM (active)
